Measurements reported in PubChem BioAssay (NCATS).
Inconclusive results are not listed. Activity calls are given as the source filed them. Unless noted, the call rests on the fitted dose curve; in most records, active means well fitted curve in the direction sought with a large enough effect; inconclusive means small, poorly fitted or top-dose-only effect, or another doubt; inactive means no such curve, though single readings can be large; an effect the other way counts as inactive or inconclusive.

Experiments:
[1] = target: Lysosomal acid glucosylceramidase (Homo sapiens) (UniProt P04062); assay: Glucocerebrosidase-p2 (AID 348; in the data active means potency below about 10 µM; further: potency means the concentration at half of the fitted maximal effect); conditions: purified GBA, blue fluorogenic substrate, 40 min
Sequence of Lysosomal acid glucosylceramidase (Homo sapiens) (P04062 whole entry, looked up): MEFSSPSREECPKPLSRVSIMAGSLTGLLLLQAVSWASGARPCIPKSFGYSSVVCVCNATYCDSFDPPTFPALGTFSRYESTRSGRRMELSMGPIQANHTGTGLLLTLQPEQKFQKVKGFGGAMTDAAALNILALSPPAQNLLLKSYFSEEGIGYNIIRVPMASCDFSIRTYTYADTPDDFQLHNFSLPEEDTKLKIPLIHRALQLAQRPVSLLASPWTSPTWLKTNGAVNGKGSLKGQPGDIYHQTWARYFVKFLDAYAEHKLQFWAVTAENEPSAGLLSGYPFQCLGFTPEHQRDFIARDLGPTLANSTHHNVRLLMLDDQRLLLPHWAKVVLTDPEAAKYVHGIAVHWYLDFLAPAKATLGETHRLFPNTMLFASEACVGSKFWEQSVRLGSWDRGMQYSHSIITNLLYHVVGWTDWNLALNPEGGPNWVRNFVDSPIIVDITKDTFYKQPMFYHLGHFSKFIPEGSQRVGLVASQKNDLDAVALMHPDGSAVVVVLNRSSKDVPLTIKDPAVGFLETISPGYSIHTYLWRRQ
How it was run: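 Normal human glucocerebrosidase (0.2 nM) with blue fluorogenic substrate (80 uM final) in citrate/phosphate pH 5.9 with 10mM sodium taurocholate, 0.01% tween-20; 40 min RT, NaOH/glycine stop; fluorescence Ex 365/Em 440; AC50 from a titration from 0.6 nM upwards.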

[2] = AP1 Signaling Pathway (AID 357; active means well fitted curve in either direction with a large enough effect, not every such curve was filed as active;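 further: ME-180 reporter cells stimulated with EGF at its EC50 level; on the % scale 0 is the no-effect control and ±100 the full control effect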); conditions: ME-180 AP-1-bla reporter, EGF-induced, beta-lactamase ratio, 5 h; at 7.69 µM (top of the series) unless noted
How it was run: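 Cells are seeded overnight, exposed to compound titrations and an EC50 level of EGF for 5 hours at 37 °C, then loaded with CCF4 dye for 2.5 hours. Beta-lactamase activity under the AP-1 element is read as a blue/green ratio.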

[3] = target: Cytochrome P450 1A2 (Homo sapiens) (UniProt P05177); assay: p450-cyp1a2 (AID 410; calls by dose curve;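 further: -100% = full effect of reference inhibitor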); conditions: recombinant CYP1A2, luciferin-ME demethylation, luminescence; series mostly up to 11.4 µM
Sequence of Cytochrome P450 1A2 (Homo sapiens) (P05177 whole entry, looked up): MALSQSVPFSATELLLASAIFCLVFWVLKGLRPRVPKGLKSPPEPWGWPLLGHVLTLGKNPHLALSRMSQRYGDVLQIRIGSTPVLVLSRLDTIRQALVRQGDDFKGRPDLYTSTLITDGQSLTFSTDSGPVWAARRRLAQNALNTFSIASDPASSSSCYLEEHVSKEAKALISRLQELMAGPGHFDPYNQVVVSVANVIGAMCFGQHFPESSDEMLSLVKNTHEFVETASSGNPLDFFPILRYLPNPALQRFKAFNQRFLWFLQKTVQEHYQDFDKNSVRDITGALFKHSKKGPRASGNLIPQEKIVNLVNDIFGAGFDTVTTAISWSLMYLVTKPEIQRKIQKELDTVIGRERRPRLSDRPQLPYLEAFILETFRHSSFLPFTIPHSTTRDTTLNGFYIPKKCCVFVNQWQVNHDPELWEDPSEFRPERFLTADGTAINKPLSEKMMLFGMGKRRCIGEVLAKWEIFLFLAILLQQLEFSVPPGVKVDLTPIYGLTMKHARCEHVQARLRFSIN
How it was run: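 Luminescent demethylation readout: Luciferin-ME (100uM, equal to Km) turned over by 20nM CYP1A2 for 60 min at room temperature after NADPH regeneration addition, following 10 min compound preincubation. Normalization used 57 uM furafylline as full inhibition.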

[4] = NFAT Signaling Pathway (AID 444; active means well fitted curve in either direction with a large enough effect, not every such curve was filed as active;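 further: carbachol stimulus at about its EC50 of 1 µM final; on the % scale 0 is the no-effect control and ±100 the full control effect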); conditions: Jurkat NFAT-bla M1, carbachol, beta-lactamase ratio, 5 h; at 7.69 µM (top of the series) unless noted
How it was run: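 Jurkat cells carrying an NFAT-driven β-lactamase reporter and co-transfected muscarinic M1 receptor were treated with compound plus carbachol (1 uM final, an EC50 level) for 5 h at 37 °C. CCF4 loading followed for 1 h at RT; 460/530 nm ratio gave %activity.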

[5] = Stat Signaling Pathway (AID 446; active means well fitted curve in either direction with a large enough effect, not every such curve was filed as active;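 further: ME-180 cervical cancer cells given 40 pM IL-6 alongside compound; SIE-controlled beta-lactamase reporter measured as 460/530 nm FRET emission ratio; on the % scale 0 is the no-effect control and ±100 the full control effect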); conditions: ME-180 (cervical carcinoma) SIE beta-lactamase reporter, IL-6 stimulated, 5 h; at 7.69 µM (top of the series) unless noted
How it was run: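 Compound effects on IL-6-induced STAT reporter activity were measured in ME-180 cells. After overnight culture, cells were co-treated with 40 pM IL-6 for 5 hrs before beta-lactamase substrate loading at room temperature.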

[6] = target: Glucocorticoid receptor (Homo sapiens) (UniProt P04150); assay: GR-GFP Redistribution (AID 450;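 active means compounds whose dose series gives a full or clear partial fitted curve of increased nuclear translocation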; further: potency means the concentration at half of the fitted maximal effect); conditions: U2OS GR-GFP nuclear translocation, laser cytometry, 2 h
Sequence of Glucocorticoid receptor (Homo sapiens) (P04150 whole entry, looked up, the tested form may be a part): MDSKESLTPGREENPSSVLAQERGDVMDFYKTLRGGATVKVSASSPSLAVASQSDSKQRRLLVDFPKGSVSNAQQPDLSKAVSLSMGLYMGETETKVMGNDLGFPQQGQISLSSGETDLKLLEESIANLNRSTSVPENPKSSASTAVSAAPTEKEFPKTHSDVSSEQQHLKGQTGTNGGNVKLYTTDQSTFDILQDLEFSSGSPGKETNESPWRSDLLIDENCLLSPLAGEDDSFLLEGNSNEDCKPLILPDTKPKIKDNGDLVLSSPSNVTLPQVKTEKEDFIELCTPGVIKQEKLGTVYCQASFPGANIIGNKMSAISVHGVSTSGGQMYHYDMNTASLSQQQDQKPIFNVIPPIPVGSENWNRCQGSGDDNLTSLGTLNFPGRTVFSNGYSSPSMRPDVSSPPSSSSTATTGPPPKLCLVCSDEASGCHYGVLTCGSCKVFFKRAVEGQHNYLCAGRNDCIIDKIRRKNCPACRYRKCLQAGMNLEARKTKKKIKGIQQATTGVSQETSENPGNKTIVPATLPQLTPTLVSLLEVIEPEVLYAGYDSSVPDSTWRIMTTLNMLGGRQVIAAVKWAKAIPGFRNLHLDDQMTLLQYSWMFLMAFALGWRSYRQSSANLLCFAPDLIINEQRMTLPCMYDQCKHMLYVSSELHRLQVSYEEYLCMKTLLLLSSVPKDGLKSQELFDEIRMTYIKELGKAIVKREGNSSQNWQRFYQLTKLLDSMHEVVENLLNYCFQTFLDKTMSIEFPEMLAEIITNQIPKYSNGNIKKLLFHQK

[7] = target: Glucocorticoid receptor (Homo sapiens) (UniProt P04150); assay: GR-EFC Redistribution (AID 451; calls by dose curve; further: potency means the concentration at half of the fitted maximal effect); conditions: CHO-K1 GR-EFC translocation, beta-gal luminescence, 2 h
How it was run: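 CHO-K1 cells stably expressing nuclear-localized β-gal enzyme acceptor and GR fused C-terminally to the enzyme donor fragment; ligand-driven nuclear translocation restores β-gal by complementation. Compounds titrated up to 46 uM final, 2 h at 37 °C; luminescence read.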

[8] = target: Mitogen-activated protein kinase 10 (Mus musculus) (UniProt Q61831); assay: JNK3 AlphaScreen Assay (AID 530; active means well fitted curve in either direction with a large enough effect, not every such curve was filed as active;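 further: kinase came from lysate of stimulated human HepG2 cells; signal reports phosphorylation of biotinylated GST-cJun 1-79 at Ser73 with 10 µM ATP; on the % scale 0 is the no-effect control and ±100 the full control effect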); conditions: JNK3 lysate, c-Jun phosphorylation; series mostly up to 57.1 µM
How it was run: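 Phosphorylation of biotinylated GST-cJun(1-79) at Ser73 is measured by AlphaScreen proximity luminescence. Enzyme is JNK3 in HepG2 lysates activated with interleukin-1beta and tumor necrosis factor alpha; ATP is 10 uM final.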

[9] = target: 3',5'-cyclic-AMP phosphodiesterase 4B (Homo sapiens) (UniProt Q07343); assay: qHTS Assay for Inhibitors of PDE-IV (AID 607; active means well fitted activation curve with a large enough effect in the main read-out, with a control signal flat, not every such curve was filed as active; further: % of control where 0% means no effect); conditions: HEK293 ACTOne CNG channel cells, membrane potential fluorescence; series mostly up to 22.9 µM
Sequence of 3',5'-cyclic-AMP phosphodiesterase 4B (Homo sapiens) (Q07343 whole entry, looked up): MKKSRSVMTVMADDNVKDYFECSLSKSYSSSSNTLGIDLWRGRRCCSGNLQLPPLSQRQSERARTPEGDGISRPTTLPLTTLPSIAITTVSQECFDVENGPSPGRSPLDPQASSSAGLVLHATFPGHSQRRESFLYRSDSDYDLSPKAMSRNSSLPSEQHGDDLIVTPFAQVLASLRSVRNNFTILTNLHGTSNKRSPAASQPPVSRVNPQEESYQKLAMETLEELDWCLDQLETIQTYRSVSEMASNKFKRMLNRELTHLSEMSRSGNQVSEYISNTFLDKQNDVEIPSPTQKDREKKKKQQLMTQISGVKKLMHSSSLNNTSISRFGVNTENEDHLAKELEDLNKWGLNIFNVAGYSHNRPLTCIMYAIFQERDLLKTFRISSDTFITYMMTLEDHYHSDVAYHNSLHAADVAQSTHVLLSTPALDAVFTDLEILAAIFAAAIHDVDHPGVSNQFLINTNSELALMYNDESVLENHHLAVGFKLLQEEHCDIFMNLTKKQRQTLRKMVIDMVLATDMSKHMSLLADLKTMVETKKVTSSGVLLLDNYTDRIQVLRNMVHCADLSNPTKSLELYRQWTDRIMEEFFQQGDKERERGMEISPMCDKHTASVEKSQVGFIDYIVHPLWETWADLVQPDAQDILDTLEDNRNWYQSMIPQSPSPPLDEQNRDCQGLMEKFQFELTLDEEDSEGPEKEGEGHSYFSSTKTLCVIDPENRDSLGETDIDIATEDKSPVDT
How it was run: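 ACTOne HEK293 cells carry a modified cAMP-gated CNG channel and express endogenous PDE4; plated 1000 cells/well, compounds up to 22.9 uM final. Membrane-potential dye fluorescence (ex 535/em 590) was read; parental cells received 10 uM forskolin + 100 uM RO 20-1724.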

[10] = target: Cytochrome P450 2C19 (Homo sapiens) (UniProt P33261); assay: qHTS Assay for Inhibitors and Substrates of Cytochrome P450 2C19 (AID 899); conditions: recombinant CYP2C19, luciferin-H EGE luminescence; series mostly up to 11.4 µM; further: on the % scale 0 is the no-effect control and ±100 the full control effect; nearly all actives have a fitted effect of over 60% in size
Sequence of Cytochrome P450 2C19 (Homo sapiens) (P33261 whole entry, looked up): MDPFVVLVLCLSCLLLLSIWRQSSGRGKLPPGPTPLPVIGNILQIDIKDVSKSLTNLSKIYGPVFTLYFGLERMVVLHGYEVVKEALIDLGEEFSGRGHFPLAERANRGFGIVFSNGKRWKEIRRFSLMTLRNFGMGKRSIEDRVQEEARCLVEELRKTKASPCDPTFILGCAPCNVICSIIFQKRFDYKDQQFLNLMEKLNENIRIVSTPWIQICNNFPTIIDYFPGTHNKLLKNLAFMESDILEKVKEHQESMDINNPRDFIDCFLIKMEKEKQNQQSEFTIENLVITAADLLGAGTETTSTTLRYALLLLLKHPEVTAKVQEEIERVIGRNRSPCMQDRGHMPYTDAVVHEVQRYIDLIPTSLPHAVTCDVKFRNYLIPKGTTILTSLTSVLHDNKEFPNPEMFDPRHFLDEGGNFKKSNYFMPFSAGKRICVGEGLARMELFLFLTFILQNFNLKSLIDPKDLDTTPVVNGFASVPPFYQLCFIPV
How it was run: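 In 50mM KPO4, the reaction held 5nM enzyme and KM-level (10uM) Luciferin-H EGE; it ran 60 min at 37C after NADPH regeneration and a 10 min compound preincubation. Luminescence values were scaled to 57uM ketoconazole as complete inhibition.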

[11] = target: ATP-dependent 6-phosphofructokinase (Trypanosoma brucei brucei) (UniProt O15648); assay: qHTS Assay to Find Inhibitors of T. brucei phosphofructokinase: hit validation (AID 492961); conditions: T. brucei PFK, ADP-Glo luminescence; series mostly up to 51.4 µM
Sequence of ATP-dependent 6-phosphofructokinase (Trypanosoma brucei brucei) (O15648 whole entry, looked up): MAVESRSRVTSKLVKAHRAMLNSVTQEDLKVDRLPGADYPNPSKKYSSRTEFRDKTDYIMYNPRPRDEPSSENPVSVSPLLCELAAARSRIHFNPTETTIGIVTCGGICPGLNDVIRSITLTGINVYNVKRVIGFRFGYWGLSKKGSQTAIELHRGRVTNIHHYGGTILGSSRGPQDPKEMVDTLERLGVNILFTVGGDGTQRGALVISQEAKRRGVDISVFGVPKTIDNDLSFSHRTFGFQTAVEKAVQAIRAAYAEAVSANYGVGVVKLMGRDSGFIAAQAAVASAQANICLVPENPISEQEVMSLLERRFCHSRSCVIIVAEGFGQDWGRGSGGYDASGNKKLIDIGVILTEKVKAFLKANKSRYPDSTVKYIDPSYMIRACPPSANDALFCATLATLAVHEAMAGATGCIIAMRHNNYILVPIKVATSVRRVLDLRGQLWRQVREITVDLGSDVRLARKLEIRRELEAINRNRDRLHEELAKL
How it was run: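 Reaction: 0.1 M triethanolamine pH 8.0, 5 mM MgCl2, F6P 0.5 mM, ATP 0.1 mM, PFK 1.25 nM, 45 min RT. Read-out: ADP-Glo luminescence. Analysis: concentration-response fits, classed by r2 and efficacy.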

[12] = target: Ubiquitin carboxyl-terminal hydrolase 1 (Homo sapiens) (UniProt O94782); assay: Inhibitors of USP1/UAF1: Pilot qHTS (AID 504865); conditions: purified USP1/UAF1, Ub-rhodamine cleavage fluorescence; series mostly up to 114 µM;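 further: rhodamine fluorescence freed from ubiquitin-rhodamine substrate followed over time; top concentration of the series differs between compounds; on the % scale 0 is the no-effect control and ±100 the full control effect; nearly all actives have a fitted effect of over 35% in size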
Sequence of Ubiquitin carboxyl-terminal hydrolase 1 (Homo sapiens) (O94782 whole entry, looked up): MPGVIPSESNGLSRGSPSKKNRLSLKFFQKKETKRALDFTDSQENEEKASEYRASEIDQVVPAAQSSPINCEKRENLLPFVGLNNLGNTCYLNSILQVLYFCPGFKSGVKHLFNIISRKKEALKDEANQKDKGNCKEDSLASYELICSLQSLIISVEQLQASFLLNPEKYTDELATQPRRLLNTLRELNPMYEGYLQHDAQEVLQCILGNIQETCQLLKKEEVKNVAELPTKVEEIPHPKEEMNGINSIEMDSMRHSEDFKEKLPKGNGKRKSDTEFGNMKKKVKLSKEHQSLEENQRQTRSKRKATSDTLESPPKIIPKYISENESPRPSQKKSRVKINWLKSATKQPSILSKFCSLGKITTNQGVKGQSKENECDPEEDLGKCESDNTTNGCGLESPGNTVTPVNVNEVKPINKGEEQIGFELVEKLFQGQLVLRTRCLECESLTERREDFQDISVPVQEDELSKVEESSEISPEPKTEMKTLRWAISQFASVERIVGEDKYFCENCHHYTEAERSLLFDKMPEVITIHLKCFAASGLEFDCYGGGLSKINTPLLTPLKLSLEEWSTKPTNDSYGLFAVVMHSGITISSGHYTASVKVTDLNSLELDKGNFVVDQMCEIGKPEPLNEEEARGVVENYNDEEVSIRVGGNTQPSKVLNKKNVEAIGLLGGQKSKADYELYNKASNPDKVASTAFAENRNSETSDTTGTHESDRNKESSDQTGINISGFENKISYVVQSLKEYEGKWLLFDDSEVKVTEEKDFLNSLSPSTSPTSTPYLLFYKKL
How it was run: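 USP1/UAF1 complex at 1 nM preincubated 15 min at room temperature with compound, then Ub-Rho substrate added at 150 nM final. Fluorescence (480/540 nm) read kinetically in 50 mM HEPES pH 7.8, 0.5 mM EDTA, 1 mM TCEP, 0.1 mg/ml BSA, 0.01% Tween-20.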

[13] = target: Luciferin 4-monooxygenase (Photinus pyralis) (UniProt P08659); assay: Biochemical firefly luciferase enzyme assay for NPC (AID 624030);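 further: purified P. pyralis luciferase at 10 nM with luciferin and ATP substrate; 0% = DMSO and -100% = full luciferase inhibition by PTC124 control; nearly all actives have a fitted effect of over 70% in size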; conditions: purified P. pyralis luciferase, luminescence, 5 min; series mostly up to 58.6 µM
Sequence of Luciferin 4-monooxygenase (Photinus pyralis) (P08659 whole entry, looked up): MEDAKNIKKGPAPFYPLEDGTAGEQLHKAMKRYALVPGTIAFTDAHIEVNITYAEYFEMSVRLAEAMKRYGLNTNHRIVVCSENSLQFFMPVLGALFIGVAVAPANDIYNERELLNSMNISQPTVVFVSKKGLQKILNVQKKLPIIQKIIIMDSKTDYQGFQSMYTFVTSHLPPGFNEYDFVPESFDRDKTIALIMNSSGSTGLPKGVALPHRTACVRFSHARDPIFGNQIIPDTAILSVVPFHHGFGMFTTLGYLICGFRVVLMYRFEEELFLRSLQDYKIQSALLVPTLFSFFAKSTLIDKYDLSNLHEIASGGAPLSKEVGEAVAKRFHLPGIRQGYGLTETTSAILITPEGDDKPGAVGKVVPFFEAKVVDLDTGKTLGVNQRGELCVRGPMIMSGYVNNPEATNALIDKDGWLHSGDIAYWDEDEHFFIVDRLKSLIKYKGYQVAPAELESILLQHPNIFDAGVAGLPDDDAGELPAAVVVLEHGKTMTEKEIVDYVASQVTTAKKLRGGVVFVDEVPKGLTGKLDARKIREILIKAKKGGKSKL
How it was run: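 Counter-screen for direct inhibition of the luciferase enzyme by approved-drug library compounds, run at 10 nM enzyme in 50 mM Tris acetate (final). Luminescence was read within 5 min of enzyme-buffer addition and normalized to PTC124 versus DMSO (0%).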

[14] = S16 Schwann cell viability assay (CellTiter-Glo assay) (AID 624031); conditions: S16 rat Schwann cells viability, 24 h; series mostly up to 57.5 µM;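 further: cellular ATP luminescence as a viability measure; plate controls were DMSO-treated cells for no effect and cell-free wells for full effect; nearly all actives have a fitted effect of over 70% in size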
How it was run: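 Native S16 rat Schwann cells, 500-750 cells/well in DMEM with 10% FBS, dosed with compound after overnight culture and incubated 24h at 37 degree Celsius/5% CO2. Viability by CellTiter-Glo luminescence; % activity normalized to no-cell wells and DMSO-treated cells.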

[15] = S16 Schwann cell PMP22 intronic element firefly luciferase assay (AID 624032); conditions: S16 rat Schwann cells, PMP22 element FLuc, 24 h; series mostly up to 57.5 µM;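 further: plate controls were DMSO for no effect and PTC124 positive control mean for full effect; nearly all actives have a fitted effect of over 30% in size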
How it was run: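 Rat S16 Schwann cells stably carrying a PMP22 intronic element-driven Fluc reporter were seeded overnight, then exposed to compounds for 24 h at 37 °C. Luminescence was normalized to PTC124 (positive control) and DMSO (0% activity).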

[16] = S16 Schwann cell PMP22 intronic element beta-lactamase assay (AID 624044; calls by dose curve;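 further: 0% = DMSO and -100% = potassium clavulanate positive control; nearly all actives have a fitted effect of over 15% in size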); conditions: S16 rat Schwann cells, PMP22 element beta-lactamase FRET, 24 h; series mostly up to 38.3 µM
How it was run: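 Beta-lactamase reporter under a PMP22 intronic regulatory element in stable S16 rat Schwann cells; 24 h compound exposure. 460 nm blue signal normalized between DMSO (0%) and potassium clavulanate, with 535 nm FRET tracking viability; curves classed by r2 and response.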

[17] = qHTS profiling for inhibitors of Plasmodium falciparum proliferation (AID 504749);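 further: 0% = DMSO vehicle and full inhibition = artemisinin control; nearly all actives have a fitted effect of over 60% in size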; conditions: P. falciparum in erythrocytes, SYBR Green DNA, 72 h, at 28.7 µM (top of the series)
How it was run: (§1)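 Quantitative HTS: compounds pinned into medium, infected erythrocytes added (0.3% parasitemia, 2.5% hematocrit), 72 h culture at 37 C under 5% CO2. Saponin/Triton lysis with SYBR Green I, overnight RT, then fluorescence read.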

3D7 = assay: as above; conditions: P. falciparum in erythrocytes, SYBR Green DNA, 72 h; series mostly up to 28.7 µM
How it was run: as §1

7G8 = assay: as above; conditions: P. falciparum in erythrocytes, SYBR Green DNA, 72 h; series mostly up to 28.7 µM
How it was run: as §1

AA1029 = assay: as above; conditions: P. falciparum in erythrocytes, SYBR Green DNA, 72 h; series mostly up to 28.7 µM
How it was run: as §1

AS120 = assay: as above; conditions: P. falciparum in erythrocytes, SYBR Green DNA, 72 h; series mostly up to 28.7 µM
How it was run: as §1

ATS189 = assay: as above; conditions: P. falciparum in erythrocytes, SYBR Green DNA, 72 h; series mostly up to 28.7 µM
How it was run: as §1

ATS95 = assay: as above; conditions: P. falciparum in erythrocytes, SYBR Green DNA, 72 h; series mostly up to 28.7 µM
How it was run: as §1

C2A = assay: as above; conditions: P. falciparum in erythrocytes, SYBR Green DNA, 72 h; series mostly up to 28.7 µM
How it was run: as §1

CP185 = assay: as above; conditions: P. falciparum in erythrocytes, SYBR Green DNA, 72 h; series mostly up to 28.7 µM
How it was run: as §1

CP191 = assay: as above; conditions: P. falciparum in erythrocytes, SYBR Green DNA, 72 h; series mostly up to 28.7 µM
How it was run: as §1

CP192 = assay: as above; conditions: P. falciparum in erythrocytes, SYBR Green DNA, 72 h; series mostly up to 28.7 µM
How it was run: as §1

CP194 = assay: as above; conditions: P. falciparum in erythrocytes, SYBR Green DNA, 72 h; series mostly up to 28.7 µM
How it was run: as §1

CP201 = assay: as above; conditions: P. falciparum in erythrocytes, SYBR Green DNA, 72 h; series mostly up to 28.7 µM
How it was run: as §1

CP203 = assay: as above; conditions: P. falciparum in erythrocytes, SYBR Green DNA, 72 h; series mostly up to 28.7 µM
How it was run: as §1

CP211 = assay: as above; conditions: P. falciparum in erythrocytes, SYBR Green DNA, 72 h; series mostly up to 28.7 µM
How it was run: as §1

CP215 = assay: as above; conditions: P. falciparum in erythrocytes, SYBR Green DNA, 72 h; series mostly up to 28.7 µM
How it was run: as §1

CP217 = assay: as above; conditions: P. falciparum in erythrocytes, SYBR Green DNA, 72 h; series mostly up to 28.7 µM
How it was run: as §1

CP237 = assay: as above; conditions: P. falciparum in erythrocytes, SYBR Green DNA, 72 h; series mostly up to 28.7 µM
How it was run: as §1

CP238 = assay: as above; conditions: P. falciparum in erythrocytes, SYBR Green DNA, 72 h; series mostly up to 28.7 µM
How it was run: as §1

CP247 = assay: as above; conditions: P. falciparum in erythrocytes, SYBR Green DNA, 72 h; series mostly up to 28.7 µM
How it was run: as §1

CP250 = assay: as above; conditions: P. falciparum in erythrocytes, SYBR Green DNA, 72 h; series mostly up to 28.7 µM
How it was run: as §1

C[N+]1([O-])[C@H]2CC[C@H]1CC(OC(=O)[C@@H](CO)c1ccccc1)C2 (stereo partly drawn)
inactive: Potency [1] > 11.4 µM | activity change, negative = inhibition [2] -0.292% | activity change, negative = inhibition [3] 0.8% [at 2.29 µM] | activity, negative = inhibition [5] -0.881% | Potency [6] > 46 µM | Potency [7] > 9.22 µM | activity change, negative = inhibition [8] 1.19% [at 11.4 µM] | outcome [9] | Potency [10] | outcome [11] | Potency [12] | outcome [13] | outcome [14] | outcome [15] | outcome [16] | activity, negative = inhibition ([17]; parasite line A) 6.57% | activity, negative = inhibition ([17]; parasite line B) -2.12% | Potency (3D7) | Potency (7G8) | Potency (AA1029) | Potency (AS120) | Potency (ATS189) | Potency (ATS95) | Potency (C2A) | Potency (CP185) | Potency (CP191) | Potency (CP192) | Potency (CP194) | Potency (CP201) | Potency (CP203) | Potency (CP211) | Potency (CP215) | Potency (CP217) | Potency (CP237) | Potency (CP238) | Potency (CP247) | Potency (CP250)
active: activity change, negative = inhibition [4] -79.7%
